# Compound activity from PubChem BioAssay.
# Shown are actives, neighbours in structure and some others; about 3% of the full set was active somewhere.
# Glyco luc inh = increase of ERlucT glycosylation luciferase signal, primary screen, N-linked glycosylation inhibitor project, D54 ERlucT cells, luminescence, set 2; D54 ERlucT glycosylation luciferase reporter, 24 h; percent of 100 nM tunicamycin response; reporter increase, % at 12.5 µM; 360,000 tested, 0.23% active;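 active = mean luciferase reporter signal, scaled so untreated is 0 and the glycosylation-blocking control 100, at or above a set limit in every replicate; inconclusive = mean reaches the limit but not every replicate does; inactive = mean below the limit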;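 note: luciferase carries N-glycosylation sites so blocking glycosylation raises the light; 0% = median of neutral control wells and 100% = median of 100 nM tunicamycin wells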
# esBAF inh = Bmi1 luciferase reporter increase in mESCs, primary screen, esBAF inhibitor project, mouse ES cells, Bmi1 luciferase knock-in, single point. 350,000 tested, 2% active. 24 h; 100% = twice the neutral-well signal. reporter increase, % at 12.5 µM. AID 602393, 2012; in the data active = activation above about 40%; inconclusive = no clear call, values can overlap the other calls;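 note: 0% = median of the plate's neutral control wells and 100% = double that signal; a rise in the Bmi1 reporter signal indicates esBAF inhibition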
# MITF act = activators of MITF-driven TRPM1 promoter reporter, primary screen, cell-based, SK-MEL-5, luciferase, single point | SK-MEL-5 TRPM1-promoter luciferase, 24 h; % of positive control, neutral wells = 0 | activation, % at 12.5 µM | 300,000 tested, 0.75% active | AID 588334, 2011;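 active = mean activation of at least 80% with every replicate also reaching 80%; inconclusive = mean reaches 80% but some replicate falls short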;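 note: 0% = neutral control wells and 100% = parthenolide positive control wells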
# PfHsp90 set2 = growth inhibition of PfHsp90-expressing yeast, primary screen, antimalarial PfHsp90 inhibitor project, S. cerevisiae, BacTiter-Glo luminescence, single point, set 2. BacTiter-Glo ATP, 48 h; yeast lacking PDR1 and PDR3 efflux regulators. AID 504621, 2011. 310,000 tested, 0.32% active. inhibition, % at 9.4 µM;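 active = every replicate shows inhibition above about 80%, whatever the replicate mean, limit read from the data; inconclusive = mean inhibition reaches the set limit but some replicate falls short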;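 note: 0% = DMSO neutral controls and 100% = 20 µM radicicol positive controls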
# Vif imaging = HIV Vif self-association inhibitors, primary screen, imaging, HEK293T, single point; HEK293T cells, Vif self-association by quenched fluorescence, 24 h; inhibition, % at 7.49 µM; 340,000 tested, 0.35% active; in the data active = inhibition above about 50%, passing the limit was not always enough; inconclusive = no clear call, values can overlap the other calls; inactive = below about 31%
# Wnt act = Wnt/beta-catenin pathway activators, primary screen, cell-based, plate reader, single point. 300,000 tested, 1.2% active. AID 743398, 2014. Wnt/beta-catenin reporter cell assay, activator. activation, % at 9.35 µM; in the data active = activation above about 30%, passing the limit was not always enough; inconclusive = no clear call, values can overlap the other calls;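 note: 0% = neutral control wells and 100% = positive control wells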
# Ring1 derepress = Ring1 mRNA increase in mouse ESCs, confirmation, esBAF inhibitor project, cell-based, mouse ESC, RT-qPCR, cherry-pick; fold change at 33 µM; AID 743176, 2013; mouse ESC E14, Ring1 mRNA RT-qPCR fold change; shares compounds with esBAF inh; 550 tested, under 10 active;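 active = Ring1 gene expression raised more than 2-fold over untreated cells in both replicates at either tested dose; inconclusive = only one replicate above 2-fold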;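 note: Ring1 transcript normalised to actin housekeeping signal by TaqMan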
# Fgf4 repress = Fgf4 mRNA decrease in mouse ESCs, confirmation, esBAF inhibitor project, cell-based, mouse ESC, RT-qPCR, cherry-pick; shares compounds with esBAF inh; mouse ESC E14, Fgf4 mRNA qPCR fold change; active compounds read low; Fgf4 expression fold change at 33 µM; 550 tested, 4% active; AID 743177, 2013;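 active = Fgf4 expression under 0.8 fold of control in both repeat measurements at one or both tested doses; inconclusive = under 0.8 fold in just a single repeat measurement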;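 note: Fgf4 transcript normalised to actin in duplex TaqMan qPCR; cells exposed to compound for 24 h before lysis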
# Bmi1 derepress = esBAF inhibition via Bmi1 de-repression, confirmation, cell-based, RT-qPCR, mouse ESC, single point, cherry-pick. 550 tested, under 10 active. fold change at 33 µM. mouse ESE14 ES cells, Bmi1 mRNA qPCR fold; active compounds read high. shares compounds with esBAF inh;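 active = Bmi1 expression fold change above 6 at either tested concentration, seen in replicate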;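 note: higher fold means more Bmi1 de-repression and stronger esBAF inhibition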
# A549 tox SP = A549 cell cytotoxicity, cytotoxicity control, plate reader, single point, cherry-pick; shares compounds with esBAF inh; cell viability change % (negative = cytotoxic), % at 25 µM, hits read low; 550 tested, under 10 active; call rule not given here
# HepG2 cytotox SP = HepG2 cell cytotoxicity, cytotoxicity control, plate reader, single point, cherry-pick; shares compounds with esBAF inh; active compounds read low; activity change, negative = inhibition, % at 25 µM; 550 tested, 4% active; AID 743189, 2013; in the data active = activity change below about -50%
# HEK293 cytotox SP = HEK293 cell cytotoxicity, cytotoxicity control, plate reader, single point, cherry-pick; shares compounds with esBAF inh; activity change, negative = inhibition, % at 25 µM, hits read low; 550 tested, 3% active; AID 743190, 2013; in the data active = activity change below about -38%, passing the limit was not always enough
# Active calls of the source: *; ? = inconclusive; · = not tested or not shown.
SMILES,Glyco luc inh,esBAF inh,MITF act,PfHsp90 set2,Vif imaging,Wnt act,Ring1 derepress,Fgf4 repress,Bmi1 derepress,A549 tox SP,HepG2 cytotox SP,HEK293 cytotox SP
C[C@H](CO)N1C[C@H](C)[C@H](CN(C)S(=O)(=O)c2ccc(Oc3ccccc3)nc2)OCc2cnnn2CCCC1=O,-1,-2,·,·,·,-1,·,·,·,·,·,·
O=C(CC(=O)c1ccccc1)c1ccccc1,-1,86*,46,-3,1,1,1.3,0.82,1.8,-5,-18,-3
Clc1cccc2sc(N3CCCCC3)nc12,1,61*,·,·,1,·,1.2,0.93,1.8,-1,-1,-3
CCC1Nc2ncnc(N3CCN(c4ccccc4)CC3)c2N(Cc2ccc(OC)cc2)C1=O (stereo unspecified),-2,6,-13,-6,1,-3,·,·,·,·,·,·
Cc1ccc(SCCN2CCC(C)CCC2=O)cc1 (stereo unspecified),-5,83*,?,-25,·,28,0.98,?,1.2,-11,-44,-20
CCOC(=O)c1c(-c2ccc(C)cc2)csc1NC(=S)NC(=O)c1ccccc1,-12,-3,·,·,-14,-16,·,·,·,·,·,·
Clc1ccc(-c2nnc(-c3cccc4ccccc34)o2)cc1,-1,71*,26,-4,4,39*,1.3,1,1.6,-6,45,-6
CCOc1ccc(S(=O)(=O)N2CCCCC2)cc1NC(=O)C1COc2ccccc2O1 (stereo unspecified),-5,0,-9,1,-5,1,·,·,·,·,·,·
CCN(CCNC(=O)c1ccc(CSc2nc3ccncc3[nH]2)cc1)c1ccccc1,2,7,-1,-9,8,-2,·,·,·,·,·,·
CC(C)c1ccc(NC(=O)c2ccc3snnc3c2)cc1,-5,72*,76,13,3,19,1.2,0.94,1.8,-3,11,-5
CC(c1ccco1)N(C(=O)c1ccccc1F)c1ccccn1 (stereo unspecified),1,·,-12,31,·,4,·,·,·,·,·,·
O=C(CSc1n[nH]c(=O)n1CCc1ccccc1)NC1CCCC1,0,1,·,·,-4,-2,·,·,·,·,·,·
O=c1cc(-c2ccccc2)nc2n1Cc1ccccc1-2,1,10,-2,-2,1,·,·,·,·,·,·,·
O=C(CSc1ncccn1)N1CCCc2ccccc21,1,·,2,2,-2,0,·,·,·,·,·,·
O=C(CNC(=O)c1ccc(Br)cc1)NC1CC1,0,-4,4,-5,4,0,·,·,·,·,·,·
O=C(N/N=C/c1ccccc1)c1ccc(NC(=O)c2ccc(F)cc2)cc1,3,58*,12,-1,0,1,1.2,1.1,1.2,7,8,0
C[C@H]1CCCCO[C@@H](CN(C)S(=O)(=O)c2ccccc2)[C@@H](C)CN([C@@H](C)CO)C(=O)c2cc(N(C)C)ccc2O1,·,2,·,·,·,·,·,·,·,·,·,·
Clc1ccc(N/N=C/c2cccnc2)cc1,2,70*,?,29,-14,·,1.1,0.96,1.8,0,-11,-12
O=C(CCNC(=O)c1ccco1)Nc1nc2ccccc2s1,5,37,26,-8,7,26,·,·,·,·,·,·
CCN1[C@@H]2Cn3c(ccc(-c4ccccc4)c3=O)[C@H]1[C@@H](C(=O)NCCCN1CCOCC1)[C@@H]2CO,·,-1,·,·,·,·,·,·,·,·,·,·
CS(=O)(=O)c1ccccc1C(=O)Nc1ccc(-c2nc3ccccc3[nH]2)cc1,-1,58*,64,3,-10,18,1.2,1.4,2,-3,-18,6
O=C(c1ccncc1)N1N=C(c2ccc(Cl)cc2)CC1c1ccccc1O (stereo unspecified),-7,80*,65,-14,-3,18,1.4,0.83,1.6,12,24,5
CCCn1nc2cc(C(=O)NCCCCc3ccccc3)ccc2c1OCC,4,-14,10,12,-2,-10,·,·,·,·,·,·
O=C(Nc1ccccc1)c1cc(C2CCCN(C(=O)c3ccccc3)C2)on1 (stereo unspecified),-2,57*,·,·,3,1,1.1,0.97,1,-20,-16,-27
Cc1ccc(Cl)cc1NC(=O)c1ocnc1C,1,-3,-5,-12,·,·,·,·,·,·,·,·
SMILES,Glyco luc inh,esBAF inh,MITF act,PfHsp90 set2,Vif imaging,Wnt act,Ring1 derepress,Fgf4 repress,Bmi1 derepress,A549 tox SP,HepG2 cytotox SP,HEK293 cytotox SP
Cc1cccc(C(=O)OCC(=O)NCC2CCCO2)c1O (stereo unspecified),-2,6,3,19,3,-4,·,·,·,·,·,·
COC(=O)c1ccc2[nH]c(C(C)(C)O)c(C)c2c1,1,57*,75,2,3,20,1.4,1,1.4,-1,-14,-4
CN(C)c1ccc(C(=O)c2ccccc2)cc1,-3,58*,73,9,-6,24,1.1,?,1.5,-7,4,1
COc1ccc(-c2nnn(-c3cc(Cl)cc(Cl)c3)c2N)cc1,0,·,17,-40,-8,0,·,·,·,·,·,·
COC(=O)/C=C1\SC(=NC(=O)c2cccc([N+](=O)[O-])c2)NC1=O,3,-3,-1,-5,0,-2,·,·,·,·,·,·
COC(=O)N1CCCC(c2cc(C(=O)Nc3ccccc3Cl)no2)C1 (stereo unspecified),0,73*,·,·,1,-4,0.94,0.9,1.4,-1,-30,-12
COc1ccc(-c2csc(C(O)c3ccccc3)n2)cc1 (stereo unspecified),0,92*,·,·,-13,-3,1.4,?,1.6,-2,4,-10
